Results filed as inconclusive are left out. Activity calls are given as the source filed them. Calls follow the shape of the dose curve; as a rule, active = well fitted cell-killing curve with a large enough effect; inconclusive = small, poorly fitted or top-dose-only effect, or effect the other way; inactive = no such curve, though single readings can be large or run the other way.
Assays:
[1] = Quantitative High-Throughput drug screen in 47 multiple myeloma cell lines against the NCATS MIPE library collection: JIM1_ECACC cell viability assay (AID 1918964)
Procedure, shortened: (§1)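 Myeloma cell lines, 500 cells per well, exposed to MIPE 4.0 library compounds for 48 h at 37C, 5% CO2. Viability from ATP by CellTiter-Glo luminescence; normalised to DMSO (100%) and media-only (0%) wells.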

[2] = Quantitative High-Throughput drug screen in 47 multiple myeloma cell lines against the NCATS MIPE library collection: INA6_PLB cell viability assay (AID 1918965; also: nearly all actives have a fitted effect of over 55% in size)
Procedure, shortened: (§2)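 Relative luminescence from CellTiter-Glo served as the viability signal, referenced to DMSO-treated (100%) and cell-free medium (0%) controls. Treatment lasted 48 hours at 37C with 500 cells per well.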

[3] = Quantitative High-Throughput drug screen in 47 multiple myeloma cell lines against the NCATS MIPE library collection: JJN3_DSMZ cell viability assay (AID 1918966; also: nearly all actives have a fitted effect of over 50% in size)
Procedure, shortened: as §1

[4] = Quantitative High-Throughput drug screen in 47 multiple myeloma cell lines against the NCATS MIPE library collection: H1112_PLB cell viability assay (AID 1918967; also: nearly all actives have a fitted effect of over 30% in size)
Procedure, shortened: as §1

[5] = Quantitative High-Throughput drug screen in 47 multiple myeloma cell lines against the NCATS MIPE library collection: Karpas25_ECACC cell viability assay (AID 1918968; also: nearly all actives have a fitted effect of over 35% in size)
Procedure, shortened: as §1

[6] = Quantitative High-Throughput drug screen in 47 multiple myeloma cell lines against the NCATS MIPE library collection: KMS27_JCRB cell viability assay (AID 1918970); also: nearly all actives have a fitted effect of over 30% in size
Procedure, shortened: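 KMS27_JCRB myeloma cells, 500 per well, exposed 48 h at 37 C, 5% CO2 to MIPE 4.0 compounds. Viability from ATP by CellTiter-Glo luminescence, normalized to DMSO (100%) and medium-only (0%) wells.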

[7] = Quantitative High-Throughput drug screen in 47 multiple myeloma cell lines against the NCATS MIPE library collection: KMS12BM_JCRB cell viability assay (AID 1918971); also: nearly all actives have a fitted effect of over 35% in size
Procedure, shortened: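 Luminescent ATP measurement with CellTiter-Glo gives viability, scaled between DMSO-only wells (100%) and media-only wells (0%). Cells, 500 per well, faced library compounds for 48 hours at 37C.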

[8] = Quantitative High-Throughput drug screen in 47 multiple myeloma cell lines against the NCATS MIPE library collection: KMS12PE_JCRB cell viability assay (AID 1918972); also: nearly all actives have a fitted effect of over 30% in size
Procedure, shortened: as §2

[9] = Quantitative High-Throughput drug screen in 47 multiple myeloma cell lines against the NCATS MIPE library collection: KMS20_JCRB cell viability assay (AID 1918973); also: nearly all actives have a fitted effect of over 45% in size
Procedure, shortened: as §1

[10] = Quantitative High-Throughput drug screen in 47 multiple myeloma cell lines against the NCATS MIPE library collection: KMS21BM_JCRB cell viability assay (AID 1918974); conditions: ATP luminescence, 48 h; viability: at 45.8 µM (top of the series) unless noted
Procedure, shortened: as §1
Potency is read from the fitted curve at half-maximal effect.

Cc1cccc(-c2[nH]c(C(C)(C)C)nc2-c2ccc3nccnc3c2)n1
active: Potency [1] 6.62 µM | Potency [2] 7.43 µM | Potency [3] 18.7 µM | Potency [4] 5.26 µM | Potency [5] 1.32 µM | Potency [6] 2.96 µM | Potency [7] 20.9 µM | Potency [8] 4.69 µM

COc1ccc(-c2ccc3c(N4CCOCC4)nc(N4C[C@@H](C)O[C@@H](C)C4)nc3n2)cc1CO
active: Potency [1] 0.0332 µM | Potency [2] 5.9 µM | Potency [3] 1.87 µM | Potency [5] 0.743 µM | Potency [6] 0.187 µM | Potency [7] 0.0833 µM | Potency [8] 2.35 µM | Potency [9] 0.235 µM | Potency [10] 0.833 µM

CC(C[N+](C)(C)C)OC(N)=O (stereo not drawn)
inactive: Potency [1] | Potency [2] | Potency [4] | Potency [8]

COc1cc2c(cc1OC)CN(CCc1ccc(NC(=O)c3cccc4c(=O)c5cccc(OC)c5[nH]c34)cc1)CC2
inactive: Potency [1]

O=S(=O)(N=Cc1c(O)ccc2ccccc12)c1cccs1
active: Potency [2] 2.64 µM | Potency [4] 16.6 µM | Potency [5] 1.05 µM
inactive: Potency [1] | Potency [7]

COc1ccc([C@@H]2CC(=O)c3c(O)cc(O[C@@H]4O[C@H](CO[C@@H]5O[C@@H](C)[C@H](O)[C@@H](O)[C@@H]5O)[C@@H](O)[C@H](O)[C@@H]4O)cc3O2)cc1O
inactive: Potency [1] | Potency [2] | Potency [4] | Potency [5] | Potency [6] | Potency [7] | Potency [8]

CS(=O)(=O)c1ccc(C(=O)Nc2ccc(Cl)c(-c3ccccn3)c2)c(Cl)c1
active: Potency [2] 4.18 µM | Potency [5] 9.35 µM
inactive: Potency [1] | Potency [3]

CCOC(=O)C1=C[C@]2(CC)CCCN3CCc4c(n1c1ccccc41)[C@@H]32
active: Potency [1] 11.8 µM | Potency [2] 8.33 µM | Potency [3] 18.7 µM | Potency [4] 11.8 µM | Potency [5] 9.35 µM | Potency [6] 23.5 µM | Potency [7] 14.8 µM | Potency [8] 10.5 µM

CCn1cc(C(=O)O)c(=O)c2cc(F)c(N3CCNC(C)C3)c(F)c21 (stereo not drawn)
inactive: Potency [1] | Potency [2] | Potency [4] | Potency [5] | Potency [7] | Potency [8] | Potency [9]

N[C@@H]1CONC1=O
inactive: Potency [1] | Potency [2] | Potency [3] | Potency [4] | Potency [5] | Potency [6] | Potency [7] | Potency [8] | Potency [9]

Oc1cccc(-c2nc(N3CCOCC3)c3oc4ncccc4c3n2)c1
active: Potency [1] 0.0121 µM | Potency [2] 0.215 µM | Potency [3] 0.108 µM | Potency [4] 9.59 µM | Potency [5] 0.054 µM | Potency [8] 0.121 µM | viability [10] 37.2% [at 92.2 µM]

CN(C)c1ccc(Nc2nc(N)n(C(=O)c3c(F)cccc3F)n2)cc1
active: Potency [1] 18.7 µM | Potency [2] 1.87 µM | Potency [3] 20.9 µM | Potency [5] 26.4 µM | Potency [8] 16.6 µM | Potency [10] 2.35 µM

O=C1CCC(N2C(=O)c3ccccc3C2=O)C(=O)N1 (stereo not drawn)
active: Potency [7] 18.7 µM
inactive: Potency [1] | Potency [2] | Potency [4] | Potency [5] | Potency [8]

CC(C)(N)C(=O)N[C@H](COCc1ccccc1)C(=O)N1CCC2(CC1)CN(S(C)(=O)=O)c1ccccc12
inactive: Potency [1] | Potency [8]
active: Potency [2] 10.5 µM | Potency [3] 3.72 µM | Potency [5] 16.6 µM | Potency [7] 14.8 µM

COc1cc(F)c(F)c(Nc2ccc(I)cc2F)c1NS(=O)(=O)C1(C[C@H](O)CO)CC1
inactive: Potency [2]
active: Potency [1] 16.6 µM | Potency [4] 14.8 µM | Potency [5] 20.9 µM | Potency [8] 16.6 µM

Cc1c(CN2CCN(C(=O)C(C)C)CC2)sc2c(N3CCOCC3)nc(-c3cnc(N)nc3)nc12
active: Potency [1] 0.0132 µM | Potency [2] 0.235 µM | Potency [3] 0.209 µM | Potency [5] 0.059 µM | Potency [6] 0.0187 µM | Potency [7] 0.0296 µM | Potency [8] 0.296 µM | Potency [10] 0.526 µM

CCN(c1ccccc1)c1cc(NC)[n+](C)c(C)n1
inactive: Potency [1] | Potency [2] | Potency [4] | Potency [9]
active: Potency [6] 6.62 µM | Potency [7] 14.8 µM | Potency [10] 0.372 µM

COc1ccc(-c2oc3cc(OC)ccc3c2C(=O)c2ccc(C#N)cc2)cc1
inactive: Potency [2] | Potency [3] | Potency [7] | Potency [9]
active: Potency [1] 6.62 µM | Potency [6] 2.09 µM | Potency [8] 10.5 µM | Potency [10] 1.32 µM

N=c1nc(N2CCCCC2)cc(N)n1O
inactive: Potency [1] | Potency [4] | Potency [8]
active: Potency [2] 23.5 µM | Potency [5] 26.4 µM

O=NN(CCCl)C(=O)NCCCl
inactive: Potency [1] | Potency [2] | Potency [4] | Potency [5] | Potency [6] | Potency [8] | Potency [10]
active: Potency [3] 0.148 µM
